Data as given in PubChem BioAssay AID1159580 (chemical genetic matrix, 2015).
Among all 5,500 compounds or so, about 2,000 (36%) were called active. Another 18% or so got no clear call; they are omitted. No stated cut-off is given here; in the data, active means normalized growth mostly below about 0.91 (no sharp cut-off); inconclusive means no clear call, values can overlap the other calls; inactive means mostly above about 0.92. The list shows a part of the results.

Assay: chemical genetic growth profiling, strain panel (AID 1159580);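 further: tested at 20 µM; growth read once vehicle control cultures reached saturation at 30 °C; 1 = growth at the plate median or of vehicle wells; lower values mean less growth of the strain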
Details: S. cerevisiae deletion strains, growth OD

Measured: normalized growth

C[N+]1(C)CCc2cc3c(cc2[C@H]1C1OC(=O)c2c1ccc1c2OCO1)OCO3 (stereo not given in full)
inactive: locus YAL021C, strain ccr4, active compounds read low 0.981 | locus YAL026C, strain drs2, active compounds read low 0.987 | locus YAL030W, strain snc1, active compounds read low 0.999 | locus YBL061C, strain skt5, active compounds read low 1 | locus YBR009C, strain hhf1, active compounds read low 0.992 | locus YBR023C, strain chs3, active compounds read low 1.01 | locus YBR171W, strain sec66, active compounds read low 1 | locus YBR231C, strain swc5, active compounds read low 1.01 | locus YBR279W, strain paf1, active compounds read low 0.997 | locus YCL011C, strain gbp2, active compounds read low 0.999 | locus YCL016C, strain dcc1, active compounds read low 0.991 | locus YCL061C, strain MRC1, active compounds read low 0.994 | locus YCL069W, strain vba3, active compounds read low 0.999 | locus YCR088W, strain abp1, active compounds read low 0.997 | locus YDL005C, strain med2, active compounds read low 1 | locus YDL040C, strain nat1, active compounds read low 0.996 | locus YDR001C, strain nth1, active compounds read low 0.983 | locus YDR069C, strain doa4, active compounds read low 1.02 | locus YDR137W, strain rgp1, active compounds read low 0.996 | locus YDR159W, strain sac3, active compounds read low 1.07 | locus YDR195W, strain ref2 0.989 | locus YDR297W, strain sur2, active compounds read low 1.01 | locus YDR334W, strain swr1, active compounds read low 0.986 | locus YDR335W, strain msn5, active compounds read low 0.996 | locus YDR392W, strain spt3, active compounds read low 0.982 | locus YEL003W, strain gim4, active compounds read low 1 | locus YEL037C, strain rad23, active compounds read low 0.99 | locus YEL061C, strain CIN8 (second series), active compounds read low 0.99 | locus YER015W, strain faa2, active compounds read low 0.992 | locus YER016W, strain bim1, active compounds read low 1 | locus YER111C, strain swi4, active compounds read low 1.01 | locus YER155C, strain BEM2 (second series), active compounds read low 1 | locus YFR010W, strain ubp6, active compounds read low 0.989 | locus YGL167C, strain pmr1, active compounds read low 0.998 | locus YGL173C, strain kem1, active compounds read low 1.01 | locus YGL227W, strain vid30, active compounds read low 1 | locus YGL240W, strain doc1, active compounds read low 1.01 | locus YGL253W, strain hxk2, active compounds read low 0.995 | locus YHR013C, strain ard1, active compounds read low 0.957 | locus YHR027C, strain rpn1, active compounds read low 0.992 | locus YHR030C, strain SLT2, active compounds read low 1.06 | locus YHR079C, strain IRE1, active compounds read low 1.06 | locus YHR142W, strain chs7, active compounds read low 0.981 | locus YJL092W, strain hpr5, active compounds read low 0.995 | locus YJL095W, strain BCK1 (second series), active compounds read low 0.994 | locus YJL095W, strain BCK1, active compounds read low 1.06 | locus YJL115W, strain asf1, active compounds read low 0.978 | locus YJL129C, strain trk1, active compounds read low 1 | locus YJL154C, strain vps35, active compounds read low 0.991 | locus YJL164C, strain tpk1, active compounds read low 0.98 | locus YJL166W, strain qcr8, active compounds read low 1 | locus YJL187C, strain SWE1, active compounds read low 1.02 | locus YJR066W, strain TOR1, active compounds read low 0.973 | locus YKL160W, strain elf1, active compounds read low 0.989 | locus YKR026C, strain gcn3, active compounds read low 0.991 | locus YKR091W, strain srl3, active compounds read low 0.988 | locus YLL001W, strain dnm1, active compounds read low 0.97 | locus YLL026W, active compounds read low 1 | locus YLL041C, strain sdh2, active compounds read low 0.993 | locus YLR027C, strain aat2, active compounds read low 1.01 | locus YLR113W, strain HOG1, active compounds read low 1.03 | locus YLR221C, strain rsa3, active compounds read low 1.03 | locus YLR258W, strain gsy2, active compounds read low 1.01 | locus YLR262C, strain YPT6 (second series), active compounds read low 0.995 | locus YLR320W, strain mms22, active compounds read low 1.03 | locus YLR342W, strain FKS1, active compounds read low 0.996 | locus YLR357W, strain rsc2, active compounds read low 0.956 | locus YLR370C, strain arc18, active compounds read low 1.01 | locus YLR384C, strain iki3, active compounds read low 0.999 | locus YML120C, strain ndi1, active compounds read low 0.991 | locus YMR058W, strain fet3, active compounds read low 0.986 | locus YMR125W, strain sto1, active compounds read low 0.97 | locus YMR129W, active compounds read low 1 | locus YMR205C, strain PFK2, active compounds read low 0.971 | locus YMR231W, strain pep5, active compounds read low 0.983 | locus YNL071W, strain lat1, active compounds read low 0.997 | locus YNL183C, strain NPR1, active compounds read low 0.974 | locus YNL209W, strain ssb2, active compounds read low 1 | locus YNL248C, strain rpa49, active compounds read low 0.959 | locus YNL322C, strain KRE1 (second series), active compounds read low 1 | locus YNR049C, strain mso1, active compounds read low 1.01 | locus YOR001W, strain rrp6, active compounds read low 1.01 | locus YOR070C, strain gyp1, active compounds read low 1.02 | locus YOR080W, strain dia2, active compounds read low 1.01 | locus YOR083W, strain WHI5, active compounds read low 0.997 | locus YOR106W, strain vam3, active compounds read low 0.963 | locus YOR231W, strain MKK1, active compounds read low 1.03 | locus YOR265W, strain rbl2, active compounds read low 1.01 | locus YOR270C, strain vph1, active compounds read low 0.967 | locus YOR290C, strain snf2, active compounds read low 0.95 | locus YPL051W, strain arl3, active compounds read low 1.04 | locus YPL078C, strain atp4, active compounds read low 0.965 | locus YPL106C, strain sse1, active compounds read low 0.999 | locus YPL240C, strain hsp82, active compounds read low 1.01 | locus YPL256C, strain CLN2, active compounds read low 1.03
